For 28 compounds, B-score of Tl+ flux slope (higher = more flux/activation; lower = inhibition) results are on record in PubChem BioAssay AID1456 (Vanderbilt High Throughput Screening Facility, 2008).

Hit rate of the full screen: of about 190,000 compounds, about 4,100 (2.2%) were called active. This is one part of a sample in which actives are shown more often than they occur. A number with no mark means an inactive call.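 How the source made its calls: active means thallium flux slope and its plate-corrected score both differing from the plate sample mean at a set confidence after two filtering rounds, in either direction; inactive means the rest.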

The target in the test is Solute carrier family 12 member 5 (Homo sapiens) (UniProt Q9H2X9). Description: KCC2 cotransporter modulators, thallium flux, primary screen, cell-based, HEK293 KCC2, FluoZin-2 fluorescence, MLSMR (AID 1456).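 Further: slope of fluorescence scaled to starting intensity during 10 to 20 s after thallium.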 As to conditions: KCC2 cells, thallium flux FluoZin-2 fluorescence; at 10 µM.
Solute carrier family 12 member 5 (Homo sapiens), sequence (Q9H2X9 whole entry, looked up): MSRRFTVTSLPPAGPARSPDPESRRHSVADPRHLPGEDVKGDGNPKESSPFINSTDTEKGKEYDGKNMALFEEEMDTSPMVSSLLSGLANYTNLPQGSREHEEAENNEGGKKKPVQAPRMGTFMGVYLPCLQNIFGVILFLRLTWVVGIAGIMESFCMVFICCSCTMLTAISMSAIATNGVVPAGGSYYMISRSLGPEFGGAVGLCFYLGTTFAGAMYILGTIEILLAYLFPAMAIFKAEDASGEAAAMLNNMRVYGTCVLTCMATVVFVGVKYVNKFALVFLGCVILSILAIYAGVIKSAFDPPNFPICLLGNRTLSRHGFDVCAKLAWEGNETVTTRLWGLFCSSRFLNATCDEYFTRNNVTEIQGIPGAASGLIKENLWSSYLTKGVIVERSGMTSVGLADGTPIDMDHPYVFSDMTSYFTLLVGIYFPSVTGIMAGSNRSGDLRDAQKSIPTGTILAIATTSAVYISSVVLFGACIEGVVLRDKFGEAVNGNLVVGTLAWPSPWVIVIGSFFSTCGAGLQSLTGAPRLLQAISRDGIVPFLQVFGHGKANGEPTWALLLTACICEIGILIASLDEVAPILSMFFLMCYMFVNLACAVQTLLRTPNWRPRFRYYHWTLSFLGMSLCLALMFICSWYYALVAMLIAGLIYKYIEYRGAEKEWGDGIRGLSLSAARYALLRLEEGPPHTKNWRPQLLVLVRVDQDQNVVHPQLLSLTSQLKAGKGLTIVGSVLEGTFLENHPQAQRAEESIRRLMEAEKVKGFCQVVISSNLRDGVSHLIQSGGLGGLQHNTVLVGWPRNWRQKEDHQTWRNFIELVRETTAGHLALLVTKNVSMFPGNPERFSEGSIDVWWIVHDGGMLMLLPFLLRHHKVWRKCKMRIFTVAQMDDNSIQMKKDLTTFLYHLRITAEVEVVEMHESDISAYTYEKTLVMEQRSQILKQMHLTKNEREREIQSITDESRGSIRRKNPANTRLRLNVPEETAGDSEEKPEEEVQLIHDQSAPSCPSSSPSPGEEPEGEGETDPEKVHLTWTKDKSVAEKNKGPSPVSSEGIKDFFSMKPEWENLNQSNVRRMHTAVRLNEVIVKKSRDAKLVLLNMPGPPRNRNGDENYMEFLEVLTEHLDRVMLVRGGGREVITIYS
For the compound `Cc1ccc(OC(=O)c2cc3ccccc3o2)cc1`, the B-score of Tl+ flux slope (higher = more flux/activation; lower = inhibition) was 0.278.
Turning to `CCOC(=O)c1cnc(COc2ccccc2Cl)[nH]c1=O`, the B-score of Tl+ flux slope (higher = more flux/activation; lower = inhibition) was 1.26.
As for `CCn1c(O)c(N=NC(=O)c2cccc(S(=O)(=O)N3CCCCC3)c2)c2ccccc21`, the B-score of Tl+ flux slope (higher = more flux/activation; lower = inhibition) is -0.0952.
As for `NS(=O)(=O)c1ccc(NC(=S)Nc2ccc(Br)c(Cl)c2)cc1`, the B-score of Tl+ flux slope (higher = more flux/activation; lower = inhibition) is 0.559.
The value for `Cc1coc2cc3oc(=O)c(CCC(=O)O)c(C)c3cc12` was -0.564; that for `Cc1nn(-c2ccccc2)c2sc(C(=O)N(Cc3ccco3)C(C)C(=O)NC(C)(C)C)cc12` (stereo not drawn) was 8.53 (active).
Take `O=C(O)CCCCCCCCCC[n+]1ccccc1`: the B-score of Tl+ flux slope (higher = more flux/activation; lower = inhibition) was 0.183.
As to `O=C(Nc1ccc2oc(-c3ccccc3F)nc2c1)c1ccco1`, the B-score of Tl+ flux slope (higher = more flux/activation; lower = inhibition) is -4.45 (active).
`O=C(c1cc(COc2c(F)cccc2F)on1)N1CCSCC1`: the B-score of Tl+ flux slope (higher = more flux/activation; lower = inhibition) was -0.926.
The value for `CC(C)Oc1ccc(CCC(=O)NNC(=S)NCc2ccccc2)cc1` was -1.38; that for `COc1ccc(CCN2C(=O)CC(N3CCC(C(N)=O)CC3)C2=O)cc1OC` (stereo not drawn) was 0.129.
Consider `COc1ccc(C(=O)C2CCCN(C(=O)c3cnsn3)C2)c(C)c1` (stereo not drawn), for which the B-score of Tl+ flux slope (higher = more flux/activation; lower = inhibition) was -0.0096.
Next, `S=C(Nc1ccc(Br)cc1Cl)NC1CCN(Cc2ccccc2)CC1`: -1.46; `CCCC(=O)N1c2ccccc2NC2=C(C(=O)CCC2)C1c1ccc(F)cc1` (stereo not drawn): 2.84 (active).
In the case of `Cn1cnc([N+](=O)[O-])c1Sc1n[nH]c(N)n1`, the B-score of Tl+ flux slope (higher = more flux/activation; lower = inhibition) is 0.197.
In the case of `Cc1cccc(NC(=O)Nc2nnc(-c3ccccc3)o2)c1`, the B-score of Tl+ flux slope (higher = more flux/activation; lower = inhibition) was 2.01.
As to `COc1ccccc1OCC(=O)O/N=C(\N)c1ccccn1`, the B-score of Tl+ flux slope (higher = more flux/activation; lower = inhibition) was 0.265.
For the compound `O=C(NCc1cccs1)C1CCN(S(=O)(=O)c2ccc(Cl)cc2)CC1`, the B-score of Tl+ flux slope (higher = more flux/activation; lower = inhibition) is -0.17.
As to `CCCCn1c(=S)[nH]c2cc(S(=O)(=O)N3CCCCC3)ccc21`, the B-score of Tl+ flux slope (higher = more flux/activation; lower = inhibition) was 0.854.
For `O=C(NCCc1ccccc1)Oc1ccc(Cl)cc1`, the B-score of Tl+ flux slope (higher = more flux/activation; lower = inhibition) was -2.47.
As for `Cc1ccc(/C=N/NC(=O)CNC(=O)COc2ccccc2)o1`, the B-score of Tl+ flux slope (higher = more flux/activation; lower = inhibition) was 1.42.
The value for `COc1ccc(NC(=O)C2=NNC(=O)CC2)cc1S(=O)(=O)N1CCCCC1` was 1.01; that for `Cc1ccc(C)c(SCc2nc3sc(C(=O)O)c(C)c3c(=O)[nH]2)c1` was 0.00809.
The value for `O=C1CC(Cc2ccc(Cl)cc2)C(=O)N1c1cc(Cl)ccn1` (stereo not drawn) was -1.2; that for `Cc1oc2nc(SCC(=O)Nc3ccc(S(N)(=O)=O)cc3)nc(NC(=O)c3ccccc3)c2c1C` was 6.29 (active); that for `Cc1cccc(C(=O)NC(=S)N2CCN(c3ccc([N+](=O)[O-])cc3)CC2)c1` was 1.26.
With `COc1ccc2[nH]c(=S)cc(C)c2c1`, the B-score of Tl+ flux slope (higher = more flux/activation; lower = inhibition) is 13.9 (active).
Regarding `CC(Sc1nc2ccccc2c(=O)n1Cc1ccco1)C(=O)c1ccccc1` (stereo not drawn), the B-score of Tl+ flux slope (higher = more flux/activation; lower = inhibition) was -0.121.
